# Screening data: PubChem BioAssay, National Center for Advancing Translational Sciences (NCATS)
# AMA1-RON2 inh = inhibitors of Plasmodium falciparum AMA1-RON2 interaction; AlphaScreen AMA1-biotinylated RON2 peptide binding; Potency, µM (top dose mostly 58.2 µM), for the others: top-dose activity change, negative = inhibition, hits mostly inhibitors; actives 0.2% (n = 360,000); AID 720542;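 also: 0% = vehicle wells and -100% = peptide control; nearly all actives have a fitted effect of over 45% in size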
#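 AMA1 (3D7) with his tag at 25 nM final met compounds first, then biotinylated RON2 peptide at 25 nM; detection used donor plus acceptor beads, 10 µg/mL apiece, read by AlphaScreen after 30 min at room temperature.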
# AmpC no deterg = blocks E. coli AmpC beta-lactamase in detergent-free assay; actives 0.52% (n = 330,000); AmpC nitrocefin hydrolysis, absorbance 480 nm, 0.0001% Triton; P00811; Potency, µM (titrated, usually from 57.1 µM), inactives show at the highest dose activity change, negative = inhibition, actives largely listed as inhibitors;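 also: plate controls were no compound for no effect and no enzyme for full effect; nearly all actives have a fitted effect of over 20% in size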
# Target sequence (P00811 whole entry, looked up): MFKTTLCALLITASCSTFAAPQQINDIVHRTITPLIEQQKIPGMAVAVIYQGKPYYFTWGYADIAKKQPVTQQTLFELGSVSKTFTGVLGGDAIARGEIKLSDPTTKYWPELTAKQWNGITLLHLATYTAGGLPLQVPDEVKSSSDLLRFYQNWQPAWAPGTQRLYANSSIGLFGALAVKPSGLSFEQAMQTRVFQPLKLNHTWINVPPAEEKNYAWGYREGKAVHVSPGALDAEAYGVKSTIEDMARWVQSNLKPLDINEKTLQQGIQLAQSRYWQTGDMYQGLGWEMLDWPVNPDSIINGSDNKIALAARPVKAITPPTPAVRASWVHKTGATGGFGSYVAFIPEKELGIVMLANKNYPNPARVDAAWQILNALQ
#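 20 mM phosphate pH 7.0 + 0.01% (detergent screen) or 0.0001% Triton X-100; 5.3 nM AmpC reagent; cpd preinc 15 min RT; nitrocefin (800 uM stock) to start; A480 q20 s × 4 min; Activity was normalised to no-enzyme and no-compound control wells.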
# Pf growth 96h = P. falciparum growth inhibition at 96 hours; P. falciparum luciferase reporter growth, 96 h; Potency, µM (titrated, usually from 28.7 µM), inactives show at the top dose activity change, negative = inhibition, actives largely listed as inhibitors; actives 6.9% (n = 320,000); AID 504834
#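 P. falciparum expressing integrated firefly luciferase, in erythrocytes at 2% hematocrit, 0.05% parasitemia, incubated with compounds 96 h at 37 C, 5% CO2. Growth inhibition read as loss of luminescence; two-generation exposure targets delayed-death apicoplast inhibitors.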
# AmpC inh detg = blocks E. coli AmpC beta-lactamase in detergent assay. actives 0.041% (n = 370,000). AID 485294. Potency, µM (highest dose often 114 µM), for the others: at the top dose activity change, negative = inhibition, actives largely listed as inhibitors. P00811. AmpC hydrolysis of nitrocefin, absorbance 480 nm, 0.01% Triton;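 also: 0% = no-compound wells and -100% = no-enzyme wells; nearly all actives have a fitted effect of over 25% in size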
#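 20 mM phosphate pH 7.0 + 0.01% (detergent screen) or 0.0001% Triton X-100; 5.3 nM AmpC reagent; cpd preinc 15 min RT; nitrocefin (800 uM stock) to start; A480 q20 s × 4 min; Activity was normalised to no-enzyme and no-compound control wells.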
# Pf growth 48h = P. falciparum growth inhibition at 48 hours (one generation). P. falciparum luciferase growth in erythrocytes, 48 h. Potency, µM (top dose mostly 28.7 µM), without a hit: at the highest dose activity change, negative = inhibition, hits mostly inhibitors. actives 5.9% (n = 310,000). AID 504832
#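 Cell-based growth assay: transgenic P. falciparum expressing firefly luciferase, cultured in red cells within RPMI 1640 containing 0.5% w/v Albumax, 24 mM bicarbonate and gentamycin. A drop in luciferase activity indicates inhibition.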
# HCV inh = blocks hepatitis C virus | actives 3.4% (n = 340,000) | Potency, µM (doses to about 41.8 µM), for the others: at the top dose activity change, negative = inhibition, hits mostly inhibitors | Huh7.5.1 HCVcc-Cre infection, luciferase reporter, 44 h | AID 651820
#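 Compounds are dispensed onto cells plated 4 h earlier at 1,000 per well, with HCVcc-Cre virus (about 0.5 moi) added next. Following 44 h of culture, luminescent signal is measured for 15 sec after 15 min with substrate at room temperature.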
# An asterisk follows results filed as active; ? = inconclusive; / = not tested or not shown; [ ] = dose if it differs, or a comment. In the library only some 11% were active in any assay of this set; here they are far more common. Calls follow the shape of the dose curve; as a rule, active = well fitted curve in the direction sought with a large enough effect; inconclusive = small, poorly fitted or top-dose-only effect, or another doubt; inactive = no such curve, though single readings can be large; an effect the other way counts as inactive or inconclusive. Unless noted, % is scaled to controls: 0 for no effect and ±100 for the full control effect; potency is read from the fitted curve at half-maximal effect.
SMILES,AMA1-RON2 inh,AmpC no deterg,Pf growth 96h,AmpC inh detg,Pf growth 48h,HCV inh
O=C(Nc1ccc2nn(-c3ccccc3)nc2c1)c1ccc2c(c1)OCCO2,-3.3%,-39.0%,-19.8%,?,-28.9%,7.08µM*
COc1ccc(C2=NS(=O)(=O)N(C)C(C(=O)Nc3ccc(OC(F)(F)F)cc3)=C2)cc1,/,/,/,23.9%,/,/
CCCCc1c(C)nc(N2CCCC2)[nH]c1=O,5.0%,-3.4%,4.65µM*,-2.9%,6.57µM*,10.2%
Cc1ccccc1-c1nc(CN2CCC(C(=O)NCCCN3CCCC(C)C3)CC2)c(C)o1 (stereo not drawn),-0.5%,38.5%,9.3%,-13.4%,?,5.01µM*
CCOC(=O)c1c(C)[nH]c(C(=O)N/N=C/c2cccc(OC)c2)c1C,20.4%,-9.8%,-24.9%,1.1%,-7.4%,22.4µM*
O=C(NCc1ccccn1)c1cc(-c2ccccc2Cl)nc2ccccc12,23.6%,-10.3%,?,-9.2%,9.28µM*,-17.6%
COc1ccccc1CC(=O)Nc1ccc(-c2noc(COc3cccc(C)c3C)n2)cc1,-1.0%,-30.2%,14.7µM*,?,/,?
O=c1cc(OCc2ccccc2)cc[nH]1,1.12µM*,-8.3%,-14.6%,?,-16.1%,19.1%
CC1CCN(C(C(=O)NC2CCCCC2)c2cc3c(cc2[N+](=O)[O-])OCO3)CC1 (stereo not drawn),-9.5%,15.3%,51.4%,-19.2%,9.28µM*,8.8%
Oc1ccc(/C=N/Nc2ccnc3cc(Cl)ccc23)c(O)c1O,23.2%,-59.1%,?,-8.8%,?,?
CCOC(=O)C1=C(CS(=O)(=O)c2ccc(C)c(C)c2)NC(=O)NC1c1ccccc1OCC (stereo not drawn),/,/,/,4.4%,/,/
O=C(O)COc1ccccc1/C=C1\SC(=Nc2ccc(F)cc2)N(c2ccc(F)cc2)C1=O,-6.6%,-13.0%[2.29 µM],?,-2.7%,10.4µM*,2.4%
CCn1cc(C(=O)NC2CC3CCC2C3)c(=O)c2ccc(C)nc21 (stereo not drawn),/,-27.7%,5.22µM*,0.1%,-12.5%,/
CC(C)CNC(=O)c1c(N)n(/N=C/c2ccccn2)c2nc3ccccc3nc12,11.0%,-9.6%,19.4%,0.7%,?,13.0%
COc1cc2c(cc1NC(=O)CCC(=O)O)oc1ccccc12,-5.3%,-10.4%,?,-15.8%,27.5%,?
CCc1cc(C(=O)NNC(=O)CCN2CCN(c3ccccc3)CC2)sc1C,108.7%,2.7%,28.7%,4.7%,5.1%,-9.3%
Cc1cccc(NC(=O)N2CC(=O)Nc3sc4c(c3C2c2ccccc2)CCCC4)c1C (stereo not drawn),/,/,/,-2.3%,/,/
COc1ccc(CNC(=O)C(c2ccncc2)N(C(=O)Cc2cccs2)c2ccccc2)cc1 (stereo not drawn),21.5%,-4.5%,13.1µM*,-15.3%,6.2%,-1.6%
Cc1cccc(CSc2nc3[nH]ncc3c(=O)[nH]2)c1,6.3%,0.5%,3.2%,-11.9%,21.0%,-1.3%
CC(C)N(C(=S)Nc1cc(S(=O)(=O)N2CCOCC2)ccc1Cl)c1ccccc1,-10.9%,-10.7%,-16.7%,-10.8%,1.5%,2.7%
Cc1cccn2c(=O)c(/C=C(\C#N)c3nc4ccccc4n3C)c(Oc3ccc(Cl)cc3)nc12,/,/,/,19.2%,/,/
COc1ccc(N(C(=O)CCl)C(C(=O)NCCc2ccccc2)c2cccs2)cc1 (stereo not drawn),1.4%,-10.6%,102.6%,-17.2%,14.7µM*,5.62µM*
CC(=O)c1cccc(NC(=O)[C@H](Cc2ccccc2)N2Cc3ccccc3C2=O)c1,/,/,/,-13.5%,/,/
CCOC(=O)N1CCC(Nc2c(Nc3ccc(F)cc3)c(=O)c2=O)CC1,-7.7%,-21.7%,?,?,10.4µM*,-14.0%
CCOc1ccc2[nH]c(=O)c(CN(Cc3ccco3)Cc3nnnn3Cc3ccccc3)cc2c1,47.7%,-6.6%,-17.3%,7.6%,-18.0%,?
SMILES,AMA1-RON2 inh,AmpC no deterg,Pf growth 96h,AmpC inh detg,Pf growth 48h,HCV inh
Cc1ccc(Cl)cc1NC(=O)Cn1c(=O)n(C(C)C)c(=O)c2oc3ccccc3c21,/,/,/,-4.2%,/,/
Cc1ccc(-c2cnc(C3CC3)o2)cc1S(=O)(=O)Nc1ccccc1,-2.8%,-38.2%,14.7µM*,0.5%,?,?
C/C(=N\NC(=O)c1ccc(Br)cc1)c1cccnc1,24.0%,-26.0%,?,?,63.2%,2.8%
CCCn1c(=N)n(CC(=O)c2ccc(OCC(=O)OC)cc2)c2ccccc21,1.4%,/,/,/,/,?
COCCN1C(=O)C(=O)/C(=C(/O)c2ccc(C)cc2)C1c1ccccn1 (stereo not drawn),0.0%,-16.8%,3.29µM*,-3.4%,-3.1%,9.9%
CCc1ccc2c(c1)cc(CN(C(=S)Nc1cccc(C)c1)C1CC1)c1nnnn12,19.1%,-14.2%,2.33µM*,1.5%,?,-20.3%
O=C(Nc1ccccc1C(=O)OCc1cc(=O)n2ccsc2n1)c1cccc(F)c1,/,/,/,-11.0%,/,/
CCOc1ccccc1N1CCN(CC(=O)Nc2ccnn2C2CCCC2)CC1,7.3%,84.7%,-18.3%,5.2%,-25.6%,12.6µM*
Cc1ccc(OCCCn2ccnc2)c(Br)c1,-24.4%,15.7%,-17.5%,3.6%,?,-20.1%
CNC(=O)CSc1ncnc2c1cnn2-c1ccccc1,28.7%,-14.5%,44.9%,4.8%,79.4%,1.2%
COc1ccc(OCC(=O)Nc2cc(-c3ccccc3F)nn2-c2ccccc2)cc1,/,/,/,16.8%,/,/
O=C(Nc1ccc(-n2ccc(C(F)(F)F)n2)cc1)Nc1cccc(Cl)c1,/,-47.4%,?,-3.3%,?,/
O=[N+]([O-])c1cccc(-c2nc3ccc([N+](=O)[O-])cc3[nH]2)c1,6.4%,-30.3%,-6.9%,3.7%,?,14.1µM*
COc1ccccc1Cn1nnc2c(=O)[nH]c(C3CCN(C(=O)c4ccc(F)cc4)CC3)nc21,-0.4%,64.8%,-21.4%,-0.6%,11.7µM*,4.8%
